According to PubChem BioAssay (NCI):
About 83,000 compounds went through this panel and 20% of them were active in at least one assay; those are over-represented in the sample as a whole.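 The test compound was applied at a single concentration to cells in 96-well plates for 48 hours, and percent growth was recorded.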 Activity calls are given as the source filed them. How the source made its calls: active means growth percent below 10; inactive means the rest.

Columns and labels:
Assay in all cases: NCI-60 one-dose screen, 48 h (100 = growth as untreated, 0 = no growth, -100 = all killed)
Conditions in all cases: 10 µM unless noted
[1] = tested on: SR leukemia
[2] = tested on: OVCAR-8 ovarian
[3] = tested on: OVCAR-5 ovarian
[4] = tested on: OVCAR-4 ovarian
[5] = tested on: SK-OV-3 ovarian
[6] = tested on: IGROV1 ovarian
[7] = tested on: OVCAR-3 ovarian
[8] = tested on: HS 578T breast
[9] = tested on: NCI/ADR-RES ovarian
[10] = tested on: T-47D breast
[11] = tested on: BT-549 breast
[12] = tested on: SW-620 colon
[13] = tested on: MCF7 breast
[14] = tested on: HCT-116 colon
[15] = tested on: HCC-2998 colon
[16] = tested on: KM12 colon
[17] = tested on: RPMI-8226 leukemia
[18] = tested on: MDA-MB-435 melanoma

Measured: growth

C#C[C@]1(O)CC[C@H]2[C@@H]3CC=C4c5sc(-c6ccccn6)nc5CC[C@]4(C)[C@H]3CC[C@@]21C
inactive: [1] 29.3% | [2] 91.8% | [3] 94.2% | [4] 98.6% | [5] 76.8% | [6] 88.9% | [7] 88% | [8] 14.4% | [9] 89.8% | [10] 85.3% | [11] 59.8% | [12] 74.2% | [13] 49.3% | [14] 62% | [15] 92.5% | [16] 85.7%

O=C(Nc1cccc(-c2nc(-c3ccc(NC(=O)c4cccs4)cc3Cl)no2)c1)Nc1ccc(NC(=O)C2CC2)c(C(F)(F)F)c1
active: [1] -25.9% | [2] 2.05% | [3] -14.6% | [4] -81.3% | [5] -30.6% | [6] -40.4% | [7] -54.2% | [8] -27.1% | [10] -50.2% | [11] -19.1% | [12] -49.9% | [13] -40% | [14] 1.27% | [15] -55% | [16] -65.5%
inactive: [9] 45.5%

O=S(=O)(Nc1cc(Cl)c(F)c(Cl)c1)c1ccc(-c2cnc(C3CC3)o2)cc1
inactive: [1] 36% | [2] 44.5% | [3] 48.4% | [4] 58.3% | [5] 72.8% | [6] 43.5% | [7] 15.4% | [8] 30.5% | [9] 26.8% | [10] 29.8% | [11] 66.8% | [12] 23.8% | [13] 20.2% | [14] 27.3% | [15] 67.4% | [16] 26.1%

CCC(=O)Nc1ccc(-c2nc(-c3cccc(O)c3)c(-c3ccnc(Br)c3)[nH]2)cc1
inactive: [1] 38.2% | [2] 51.8% | [4] 51.1% | [5] 93.9% | [6] 85.4% | [7] 67.5% | [8] 23% | [9] 96.5% | [10] 26.4% | [11] 74.1% | [12] 84.7% | [13] 13.3% | [14] 55.9% | [15] 95.8% | [16] 58.9%

O=C(C[n+]1ccnc2ccccc21)c1ccc(O)c(O)c1
inactive: [2] 48.4% | [3] 70.5% | [5] 112% | [6] 51.4% | [7] 21.7% | [8] 94.4% | [9] 57.2% | [10] 45% | [11] 51.7% | [12] 24% | [13] 12.5% | [15] 81.2% | [16] 82.3%
active: [1] 7.3% | [14] 7.08%

CCC(=O)Nc1cc(Nc2cc(NC3CC3)n3ncc(C#N)c3n2)ccc1C
active: [6] 6.78% | [8] -17.4% | [10] 6.41% | [13] 3.83%
inactive: [1] 24.5% | [2] 43.4% | [3] 18.4% | [4] 17.1% | [5] 21.6% | [7] 26.2% | [9] 44.2% | [11] 29.5% | [12] 17.4% | [14] 19.2% | [15] 41.6% | [16] 32.5%

O=C(Nc1ccccc1)Nc1nc2ccc([N+](=O)[O-])cc2s1
active: [1] 2.29% | [4] -4.54% | [5] -7.62% | [7] 4.1% | [8] 5.92% | [9] 2.34% | [10] -14.3% | [11] -11.8% | [13] 2.9% | [14] 4.52% | [16] 3.66%
inactive: [2] 12.1% | [6] 19.7% | [12] 11.5% | [15] 10.8%

O=S(=O)(Nc1ccc(C2CC2)cc1)c1ccc(-c2cnc(C3CC3)o2)cc1
inactive: [1] 31.1% | [2] 80.2% | [4] 67.1% | [5] 87% | [6] 58.2% | [7] 53.2% | [8] 69% | [9] 47.7% | [10] 51.5% | [11] 76.3% | [12] 33.8% | [13] 33.3% | [14] 48.5% | [15] 91.1% | [16] 48.3%

Cc1cc(F)cc(NS(=O)(=O)c2ccc(-c3cnc(C4CC4)o3)cc2)c1
active: [7] -10.1% | [9] 6.6%
inactive: [1] 27.5% | [2] 35.8% | [3] 43% | [4] 49.6% | [5] 58.2% | [6] 32.4% | [10] 26.7% | [11] 48.8% | [12] 24.7% | [13] 21.4% | [14] 19.5% | [15] 24.9% | [16] 18.3%

CCCCCCNC(=O)Oc1ccc(/C(=C(/C)c2ccc(Cl)cc2)c2ccc(OCCN3CCCC3)cc2)cc1
inactive: [2] 56.8% | [3] 67.8% | [4] 54.6% | [5] 78.8% | [6] 32.6% | [7] 23.4% | [8] 61.1% | [9] 50.4% | [10] 41% | [11] 71.6% | [18] 51.6% | [15] 37.1%
active: [17] -35.8% | [12] -30.7% | [13] -41.8%

C#C[C@]1(O)CC[C@H]2[C@@H]3CC=C4c5sc(-c6ccc(OC)cc6)nc5CC[C@]4(C)[C@H]3CC[C@@]21C
active: [8] 2.91%
inactive: [1] 23.5% | [2] 84.6% | [3] 71.2% | [4] 97.9% | [5] 53.8% | [6] 70.2% | [7] 83.2% | [9] 83.8% | [10] 73.6% | [11] 47% | [12] 51.3% | [13] 27.6% | [14] 59.9% | [15] 90.1% | [16] 60%

O=C(Nc1cccc(-c2nc(-c3ccc(NC(=O)c4cccnc4)cc3Cl)no2)c1)Nc1ccc(NC(=O)C2CC2)c(C(F)(F)F)c1
active: [1] -14.4% | [2] -16.8% | [3] -65.6% | [4] -74.1% | [5] -48.3% | [6] -55.4% | [7] -74.7% | [8] -31% | [10] -51.1% | [11] -39.5% | [12] -59.9% | [13] -66.8% | [14] -52.8% | [16] -63.9%
inactive: [9] 64.1%

CCN(CC)Cc1c(-c2cccc(OC(F)(F)F)c2)[nH]c2ccc(N3CCCC3)cc2c1=O
inactive: [1] 91.4% | [2] 96.2% | [3] 92.5% | [4] 101% | [5] 111% | [6] 79.6% | [7] 104% | [8] 87.3% | [9] 92.5% | [10] 103% | [11] 87.7% | [12] 92.3% | [13] 78.4% | [14] 101% | [15] 87% | [16] 95.9%

CCOC(=O)Nc1ccc(-c2nc(-c3cccc(O)c3)c(-c3ccnc(Br)c3)[nH]2)cc1
active: [1] 9.74% | [8] -2.07%
inactive: [2] 10.7% | [3] 85% | [4] 13.6% | [5] 41.2% | [6] 33% | [7] 14.6% | [9] 63.5% | [10] 14% | [11] 35.4% | [12] 28.2% | [13] 13.9% | [14] 19.2% | [15] 56.2% | [16] 22.3%

CC1=C2C(=C[C@@](C)(COS(N)(=O)=O)[C@@H]2O)C(=O)[C@](C)(O)C12CC2
inactive: [1] 102% | [2] 74.3% | [3] 41.4% | [4] 80.8% | [5] 53.9% | [6] 60.7% | [7] 62.6% | [8] 104% | [9] 63.5% | [10] 71.8% | [11] 60.2% | [12] 85.3% | [13] 61.7% | [14] 70% | [16] 99.5%

C#C[C@]1(O)CC[C@H]2[C@@H]3CC=C4c5sc(C6CC6)nc5CC[C@]4(C)[C@H]3CC[C@@]21C
inactive: [1] 46.5% | [2] 88.3% | [3] 85.7% | [4] 107% | [5] 116% | [6] 97.9% | [7] 89.2% | [8] 68.1% | [9] 84.6% | [10] 73.8% | [11] 90.5% | [12] 91.2% | [13] 64.7% | [14] 71.4% | [15] 83.6% | [16] 57.4%

O=S(=O)(Nc1cc(Cl)cc(Cl)c1)c1ccc(-c2cnc(C3CC3)o2)cc1
inactive: [1] 29.5% | [2] 47% | [3] 45.6% | [5] 70.2% | [6] 40.7% | [7] 17.2% | [8] 36.7% | [9] 18.8% | [10] 41.7% | [11] 58.4% | [12] 26.1% | [13] 20.9% | [14] 31.3% | [15] 56.7% | [16] 24.2%
